The results in this text go back to PubChem BioAssay.

Assay [1] deals with Plasmodium falciparum Sir2 (PF13_0152, Sir2A). The assay is described as follows: pfSir2 binders on small-molecule microarrays, primary screen, biochemical, small-molecule microarray, 635 nm fluorescence (AID 1098).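 Note: score merges spot fluorescence intensity with its signal-to-noise ratio.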 The following applies: small-molecule microarray binding, fluorescence 635 nm; higher = more signal.
The nature of assay [2]: small-molecule microarray binders of probe aDKK1, primary screen, biochemical, biotinylated probe, 635/667 nm fluorescence (AID 1099).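 Note: score merges 667nm spot fluorescence with signal to noise across triplicate slides.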 The following applies: higher = more signal.
The nature of assay [3]: small-molecule microarray binders of probe aCHRDL2, primary screen, biochemical, biotinylated probe, 635/667 nm fluorescence (AID 1100). The settings on record: higher = more signal.
The nature of assay [4]: splicing luciferase reporter signal modulators, primary screen, spliceosome inhibition project, cell-based, HEK293, splice +/- reporter (AID 1101).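 Note: HEK293 cells carrying a splicing-competent luciferase reporter gene; test concentration not given here.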 The settings on record: luminescence, 24 h, higher = more signal, called active from +8 up or from −8 down.
In assay [5] the target is Fibroblast growth factor 10 (Homo sapiens) (UniProt O15520). Description: FGF10 binders on small-molecule microarrays, primary screen, biochemical, small-molecule microarray, 635 nm fluorescence (AID 1102). The following applies: FGF10 binding, fluorescence 635 nm, higher = more signal.
Fibroblast growth factor 10 (Homo sapiens), sequence (O15520 whole entry, looked up): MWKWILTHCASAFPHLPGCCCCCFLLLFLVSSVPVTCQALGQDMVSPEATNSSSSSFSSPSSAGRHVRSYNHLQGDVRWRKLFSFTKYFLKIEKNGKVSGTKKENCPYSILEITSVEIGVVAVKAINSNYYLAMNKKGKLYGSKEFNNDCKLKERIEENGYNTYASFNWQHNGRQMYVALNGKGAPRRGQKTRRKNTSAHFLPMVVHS
Assay [6] relates to glycogen synthase kinase-3 (GSK3A per assay name; protocol says GSK3B). Description: GSK3 binders on small-molecule microarrays, primary screen, biochemical, small-molecule microarray, 635 nm fluorescence, GSK3A (AID 1103). Note: the record names both GSK3A and GSK3B. The following applies: small-molecule microarray binding, fluorescence 635 nm; higher = more signal.
Assay [7] has as its target Epidermal growth factor receptor (Homo sapiens) (UniProt P00533). Description: EGFR binders on small-molecule microarrays, primary screen, biochemical, small-molecule microarray, 635 nm fluorescence (AID 1104).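 Note: score merges 667 nm emission intensity with spot signal to noise over triplicate slides.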 The following applies: EGFR binding, higher = more signal.
In assay [8] the target is Follistatin-related protein 3 (Homo sapiens) (UniProt O95633). Description: FSTL3 binders on small-molecule microarrays, primary screen, biochemical, small-molecule microarray, 635 nm fluorescence (AID 1105).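 Note: score merges emission near 667 nm and signal to noise per printed spot across three slides.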 The following applies: FSTL3 binding, higher = more signal.
Follistatin-related protein 3 (Homo sapiens), sequence (O95633 whole entry, looked up): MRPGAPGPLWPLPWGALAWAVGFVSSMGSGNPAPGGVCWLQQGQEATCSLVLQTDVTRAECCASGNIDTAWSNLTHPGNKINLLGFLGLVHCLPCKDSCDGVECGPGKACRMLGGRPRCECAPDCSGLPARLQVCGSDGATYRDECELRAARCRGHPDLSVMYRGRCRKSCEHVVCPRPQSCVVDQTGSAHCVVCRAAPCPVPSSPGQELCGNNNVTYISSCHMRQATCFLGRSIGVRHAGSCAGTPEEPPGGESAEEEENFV
The target of assay [9] is Dickkopf-related protein 1 (Homo sapiens) (UniProt O94907). Description: DKK1 binders on small-molecule microarrays, primary screen, biochemical, small-molecule microarray, 635 nm fluorescence scan (AID 1106).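 Note: score merges emission near 667 nm with signal to noise over three replicate slides.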 The settings on record: DKK1 binding, higher = more signal.
Dickkopf-related protein 1 (Homo sapiens), sequence (O94907 whole entry, looked up): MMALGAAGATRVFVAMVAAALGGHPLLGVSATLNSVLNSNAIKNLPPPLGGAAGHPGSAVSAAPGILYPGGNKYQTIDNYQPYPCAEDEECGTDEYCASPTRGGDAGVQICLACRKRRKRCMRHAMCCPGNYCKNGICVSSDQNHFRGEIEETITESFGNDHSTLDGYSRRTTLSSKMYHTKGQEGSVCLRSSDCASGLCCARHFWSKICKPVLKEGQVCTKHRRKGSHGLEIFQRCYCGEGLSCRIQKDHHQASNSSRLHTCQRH
Assay [10] has as its system Inhibin beta A chain (activin A). Description: INHBA (activin A) binders on microarrays, primary screen, biochemical, small-molecule microarray, 635 nm fluorescence scan (AID 1107).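 Note: mouse activin A protein probed at 4.33 µg/mL on printed slides; score merges bound-protein fluorescence near 667 nm with spot signal-to-noise.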 The following applies: small-molecule microarray binding, higher = more signal.
For assay [11], the system named is Human papillomavirus type 1a protein E7 (residues 44-93). Description: HPV1a E7 fragment binders on microarrays, primary screen, biochemical, small-molecule microarray, residues 44-93, 635 nm fluorescence (AID 1108).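 Note: E7 fragment applied at 1 µg/mL in TBST for 1 h at 4 C; score combines spot fluorescence with its signal to noise ratio.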 The settings on record: small-molecule microarray binding, fluorescence 635 nm; higher = more signal.
A short description of assay [12]: modulators of HCV replicon luciferase signal, primary screen, HCV replication inhibitor project, Huh7 cells, luciferase reporter (AID 1109).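 Note: huh7 hepatoma cells harbouring a luciferase neomycin HCV replicon reporter; luciferase luminescence as measure of HCV replicon replication; test concentration not given here.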 The settings on record: 48 h, higher = more signal.
Assay [13] deals with Left-right determination factor 2 (Homo sapiens) (UniProt O00292). The assay is described as follows: LEFTY2 binders on small-molecule microarrays, primary screen, biochemical, small-molecule microarray, 635 nm fluorescence scan (AID 1110). The following applies: LEFTY2 binding, higher = more signal.
Left-right determination factor 2 (Homo sapiens), sequence (O00292 whole entry, looked up): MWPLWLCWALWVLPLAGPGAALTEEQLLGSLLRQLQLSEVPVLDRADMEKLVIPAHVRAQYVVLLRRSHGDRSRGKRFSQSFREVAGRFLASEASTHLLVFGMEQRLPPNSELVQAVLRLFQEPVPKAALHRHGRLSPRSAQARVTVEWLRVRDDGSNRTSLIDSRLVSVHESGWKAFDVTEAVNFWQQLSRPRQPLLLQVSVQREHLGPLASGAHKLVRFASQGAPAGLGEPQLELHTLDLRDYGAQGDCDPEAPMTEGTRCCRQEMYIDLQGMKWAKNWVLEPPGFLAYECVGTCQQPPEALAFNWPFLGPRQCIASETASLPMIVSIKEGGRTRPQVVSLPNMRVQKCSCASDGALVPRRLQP
The target of assay [14] is Calmodulin-1 (Homo sapiens) (UniProt P0DP23). Description: CALM1 binders on microarrays, EGTA buffer, profiling panel, biochemical, small-molecule microarray, Cy5-labelled CALM1 (AID 1111).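 Note: labelled calmodulin applied in Tris saline Tween buffer holding calcium plus EGTA and DTT.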 The settings on record: Cy5-CALM1 binding fluorescence, higher = more signal.
The target is the same in assay [15]. The assay is described as follows: calcium-bound CALM1 binders on microarrays, profiling panel, artefact control for SMM control-protein annotation, biochemical, small-molecule microarray, Cy5-labelled CALM1, plus calcium (AID 1112).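 Note: score merges spot fluorescence with signal to noise from triplicate slides.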 The settings on record: Cy5-CALM1 binding fluorescence, higher = more signal.
Assay [16] can be described thus: small-molecule microarray binders of probe aWnt5a, primary screen, biochemical, biotinylated probe, 635/667 nm fluorescence (AID 1113).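 Note: score merges 667 nm fluorescence intensity with signal-to-noise per printed feature.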 The following applies: higher = more signal.
A short description of assay [17]: small-molecule microarray binders of probe aShh, primary screen, biochemical, biotinylated probe, 635/667 nm fluorescence (AID 1114).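 Note: probe is biotin-labelled aShh protein from a stem cell growth factor screen; measures binding of labelled protein to compounds printed on the slide; score merges feature fluorescence at 667 nm with signal-to-noise.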 The following applies: higher = more signal.
Assay [18] in a line: small-molecule microarray binders of probe aNog, primary screen, biochemical, biotinylated probe, 635/667 nm fluorescence (AID 1115).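 Note: probe is biotinylated aNog protein used at 0.15 µg/mL for 1 h at 4 C; z-score combines 667 nm fluorescence of each spot with its signal to noise.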 The following applies: higher = more signal.
Assay [19] deals with Torsin-1A-interacting protein 1 (Homo sapiens) (UniProt Q5JTV8). The assay is described as follows: LAP1 binders from COS7 cell lysate, primary screen, small-molecule microarray, 635/667 nm fluorescence (AID 1116). The settings on record: COS7-hLAP1 lysate binding, 635 nm fluorescence, higher = more signal.
Torsin-1A-interacting protein 1 (Homo sapiens), sequence (Q5JTV8 whole entry, looked up): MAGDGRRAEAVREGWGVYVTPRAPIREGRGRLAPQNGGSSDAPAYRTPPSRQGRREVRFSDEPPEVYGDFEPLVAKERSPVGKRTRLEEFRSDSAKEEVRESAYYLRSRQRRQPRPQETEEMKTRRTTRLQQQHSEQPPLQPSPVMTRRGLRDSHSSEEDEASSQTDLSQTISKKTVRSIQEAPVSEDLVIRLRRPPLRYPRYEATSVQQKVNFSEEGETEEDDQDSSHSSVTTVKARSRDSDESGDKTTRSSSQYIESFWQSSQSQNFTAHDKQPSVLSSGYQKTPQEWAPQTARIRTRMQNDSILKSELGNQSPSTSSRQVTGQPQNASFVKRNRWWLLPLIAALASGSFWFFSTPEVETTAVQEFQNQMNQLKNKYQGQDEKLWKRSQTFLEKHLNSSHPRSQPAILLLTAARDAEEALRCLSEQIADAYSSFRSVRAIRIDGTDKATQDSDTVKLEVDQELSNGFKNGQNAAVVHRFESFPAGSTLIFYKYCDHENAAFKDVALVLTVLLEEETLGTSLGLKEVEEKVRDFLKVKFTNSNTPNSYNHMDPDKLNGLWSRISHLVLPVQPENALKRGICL
Assay [20] concerns the target Alpha-bungarotoxin (Bungarus multicinctus) (UniProt P60615). Description: alpha-bungarotoxin binders on microarray, profiling panel, artefact control for SMM control protein annotation, biochemical, small-molecule microarray, Alexa647 label, 635/667 nm fluorescence (AID 1117). The settings on record: alpha-BTX-A647 binding fluorescence, higher = more signal.

Activity calls are given as the source filed them.

Epidermal growth factor receptor (Homo sapiens), sequence (P00533 whole entry, looked up): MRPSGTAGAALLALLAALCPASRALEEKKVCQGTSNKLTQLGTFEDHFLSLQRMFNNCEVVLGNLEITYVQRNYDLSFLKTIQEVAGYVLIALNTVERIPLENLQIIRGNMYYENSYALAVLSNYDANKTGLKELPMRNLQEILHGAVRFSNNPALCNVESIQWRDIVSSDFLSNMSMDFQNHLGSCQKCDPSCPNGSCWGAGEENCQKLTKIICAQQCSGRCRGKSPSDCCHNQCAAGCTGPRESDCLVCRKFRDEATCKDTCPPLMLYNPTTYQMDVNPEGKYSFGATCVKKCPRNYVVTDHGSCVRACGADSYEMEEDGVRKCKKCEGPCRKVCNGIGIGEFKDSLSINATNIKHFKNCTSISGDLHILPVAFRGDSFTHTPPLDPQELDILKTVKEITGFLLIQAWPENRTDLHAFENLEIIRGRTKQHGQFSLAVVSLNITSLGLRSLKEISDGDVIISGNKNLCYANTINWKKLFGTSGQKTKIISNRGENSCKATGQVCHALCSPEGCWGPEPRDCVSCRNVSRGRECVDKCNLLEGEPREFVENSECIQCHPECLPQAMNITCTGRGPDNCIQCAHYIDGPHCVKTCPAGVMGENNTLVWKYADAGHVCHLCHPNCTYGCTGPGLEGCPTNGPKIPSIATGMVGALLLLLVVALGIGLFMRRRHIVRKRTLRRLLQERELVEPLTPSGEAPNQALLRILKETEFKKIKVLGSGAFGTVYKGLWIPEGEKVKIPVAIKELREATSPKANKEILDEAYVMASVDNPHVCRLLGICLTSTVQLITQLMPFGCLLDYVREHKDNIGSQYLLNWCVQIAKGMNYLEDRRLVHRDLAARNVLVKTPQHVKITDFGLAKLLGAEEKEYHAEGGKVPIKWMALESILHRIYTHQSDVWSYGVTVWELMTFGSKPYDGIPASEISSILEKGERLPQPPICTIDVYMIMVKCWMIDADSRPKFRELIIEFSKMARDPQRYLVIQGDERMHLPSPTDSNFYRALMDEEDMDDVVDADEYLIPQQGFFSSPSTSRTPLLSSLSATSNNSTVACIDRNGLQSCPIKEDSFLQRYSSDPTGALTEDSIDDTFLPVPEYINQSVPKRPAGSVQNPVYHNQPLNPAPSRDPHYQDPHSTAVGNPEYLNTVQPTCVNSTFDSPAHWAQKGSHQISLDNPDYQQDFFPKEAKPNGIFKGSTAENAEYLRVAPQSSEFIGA
Alpha-bungarotoxin (Bungarus multicinctus), sequence (P60615 whole entry, looked up): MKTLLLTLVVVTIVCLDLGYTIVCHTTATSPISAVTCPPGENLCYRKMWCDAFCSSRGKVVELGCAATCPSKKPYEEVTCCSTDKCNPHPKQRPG

On to `C=CCC(OC(C)=O)[C@@H]1[C@@H](N(Cc2cccc3ccccc23)C(=O)c2ccc(C)cc2)c2cc(OCCCO)ccc2N1C(=O)Cc1ccc(OC)cc1` (stereo not given in full), for which the composite z-score is 0.102 in [1]; -0.413 in [2]; -0.281 in assay [3]; -0.104 in [5]; 0.0349 in assay [6]; 0.254 in assay [7]. Besides, the composite z-score in assay [8] is 0.492; in [9] it was 0.576; in assay [10], 1.05; in assay [11] it was 0.332; in [13], -0.248; in assay [14] it was 0.327. The composite z-score in [15] is -0.0943; in [16], -0.124; in assay [17] it was 0.0278; in assay [18] it was -0.198; in [19] it was 0.0873; in assay [20], 0.215. Also, the values for the z-score in [4] and in assay [12] were -1.53 (inactive) and -0.22, respectively.

For the compound `CC(c1ccccc1)C(O)C1C=CC2C(=O)NC(=O)C2N1Nc1ccccn1` (stereo not given), the composite z-score in assay [1] was 0.459; in assay [2] it was 0.0178; in assay [3], 0.585; in [5], 0.831; in [6], 0.767; in [7], 0.532. For the same compound, the composite z-score in assay [8] is 1.01; in [9], 0.481; in [10], 1.41; in [11], 1.35; in assay [13], 0.313; in [14] it was -0.104. Moreover, the composite z-score is -0.487 in assay [15]; -0.0478 in assay [16]; -0.138 in [17]; 0.496 in assay [18]; 0.903 in assay [19]; 0.672 in assay [20]. For the same compound, the z-score was 1.63 (inactive) in assay [4] and 0.355 in [12].

For the compound `C=C(CCCC)C(=O)CC[C@H](OC(=O)c1cccnc1)c1cccc(OCCO)c1`, the composite z-score in [1] was 0.681; in [2] it was -0.298; in assay [3] it was 0.165; in [5], 0.309; in [6], -0.208; in assay [7], -0.502. Besides, the composite z-score in assay [8] was -0.688; in assay [9] it was -0.219; in assay [10], 1.29; in [11], 0.343; in assay [13], 0.0112; in [14], -0.538. Also, the composite z-score in [15] is -0.993; in [16] it was -0.0107; in [17], -0.0035; in assay [18], -0.356; in assay [19], 0.479; in [20], -0.0331. Further, the z-score in assay [4] is 4.13 (inactive); in assay [12], -3.04.

Regarding `COC(=O)[C@]1(Cc2ccccc2N=[N+]=[N-])N=C(c2ccc(OCCCO)cc2)O[C@@H]1c1ccccc1N=[N+]=[N-]`, the composite z-score in assay [1] was 1.35; in [2], 0.0046; in assay [3], 0.191; in assay [5], 0.0833; in assay [6] it was -0.383; in [7], -0.049. Moreover, the composite z-score in assay [8] is 0.488; in assay [9], -0.0862; in assay [10] it was 0.755; in [11] it was -0.0688; in assay [13], -0.0072; in [14] it was -0.062. Also, the composite z-score in assay [15] was -0.374; in assay [16], -0.129; in assay [17], -0.138; in assay [18] it was -0.51; in assay [19], 0.412; in [20], 0.019. The z-score is -0.71 (inactive) in assay [4] and -3.52 in assay [12].

`CCCCC=C[C@@H](NC(=O)c1ccco1)c1ccccc1`: the composite z-score in assay [1] was 0.276; in assay [2], 0.373; in [3], 0.557; in assay [5] it was 0.689; in [6] it was -0.877; in assay [7] it was 0.12. Further, the composite z-score in assay [8] was 0.296; in assay [9] it was 0.0504; in [10] it was 0.809; in assay [11], -0.244; in assay [13], 0.0518; in [14], 1.31. Moreover, the composite z-score is 0.137 in assay [15]; 0.0151 in assay [16]; 0.356 in [17]; 0.531 in assay [18]; -0.153 in assay [19]; 1.18 in [20]. Also, the results for the z-score in assay [4] and in assay [12] were 0.808 (inactive) and -0.502, respectively.
